# Laboratory results from the supplement of paper PMC12632987.
# Biological target: UCHL1, P09936
# Experiment: median log2 fold change of GCK-ALFA target abundance (FLAG IP / Myc IP barcode read proportion) (log2 ratio); each designed protein is fused to an ALFA-tag nanobody in HEK293 cells to bring the named protein to FLAG-tagged glucokinase (GCK); Myc marks an untargeted standard; higher = target protein stabilised (more abundant)
# Conditions: target protein: 3xFLAG-MCP-GCK-ALFA reporter; HEK293 landing pad (RPLP)
# How it was run: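 An ALFA-nanobody-fused binder library was recombined into HEK293 landing-pad cells and induced with 2 μg mL^−1 doxycycline. Cells were transfected with a plasmid expressing a FLAG-tagged target and a Myc-tagged standard. After 48 h, lysates underwent anti-FLAG and anti-Myc immunoprecipitation, and circular RNA barcodes were reverse transcribed, amplified and sequenced. Target abundance is the per-binder median log2 ratio of FLAG to Myc barcode read proportions. Barcodes needed ≥10^−7 proportion in both replicates, binders ≥3 barcodes per replicate, and a 10^−6 pseudocount was added; the two replicates were pooled.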
# Sequence of UCHL1, P09936 (P09936 whole entry, looked up, the tested form may be a part): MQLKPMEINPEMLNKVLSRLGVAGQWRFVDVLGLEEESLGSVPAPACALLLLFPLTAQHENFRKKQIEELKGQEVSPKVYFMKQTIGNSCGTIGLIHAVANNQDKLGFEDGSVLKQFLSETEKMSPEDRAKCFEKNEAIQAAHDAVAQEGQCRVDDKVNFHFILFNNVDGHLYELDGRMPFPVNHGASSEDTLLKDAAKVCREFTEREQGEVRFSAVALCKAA
row,Binder,median log2 fold change
1,uchl1_89_7574 (protein) DPRLDPATAARLRAIAERTEAALRRILTKAGVPQATIDAFLALVRAAADTTIADRAAAPAQLAALEAALRALTARVDPATAANVRLAMGPLLRLLEGVAQ,-0.0395
2,uchl1_2_7572 (protein) KTVFVGVKVTLTAYDEKTGKTYKSTRTLIFTESALEAAAKEIEELALNFQDAVGVPVKVDVHVVSTDEEVLKRLKELLEKMAKKLAKKGIEVNISGEVVK,-0.571
3,uchl1_89_7584 (protein) EEARRAAARERLRRVLAATRERLEALMAKWGVADPEAVAALEELFRHAELAIEDPERAEEALAKAEEAAKRLLALAPEERRADVRMATGRLLNRLLGYVA,-0.114
4,uchl1_89_7586 (protein) EEERLAAARARLRRILAATRAELERLIASLGVRDPALEAALAAFFAHARRAIEDPATAEEALAAAEAAARELLALAPPEKRADFRLATGRLLNALLGYRA,0.158
5,uchl1_89_7579 (protein) EEERLARARERLRRVLAATRAELARLEARIGEVSPELAAARDALFAAAEAAIADPALAAAQLEAAEAAARRLVALTPPELRASVRLATGRLLNRLLGYAA,-0.16
6,uchl1_89_7587 (protein) EEARREAARARLERVLAKTRARLEALLARMGAPDPAMVAALDALFDAARTALADPATAEAALAEAEAAARRLVELAPEEVKASVRLATGRLVIALRGYLA,-0.0889
7,uchl1_2_7571 (protein) ETVFVGVLVTLRARDAETGKEYRSRRTFIFTEDSIEALAEEIRELALAFQADVGVPVTVDIHIYSTKKEVVEKTKKVLEEMAKELAKEGITVNITGTVVK,-0.528
8,uchl1_89_7582 (protein) EEERLARAREHLRRVLAKTRAALDRLIARLGEPDPELVAAHEELLAAAEAAIADPERAEEYLAKAEEAAVRLVELAPPERRASFRLAVGRLINTLLGYAA,-0.405
9,uchl1_89_7583 (protein) EEEREAAARARLRAILAATRAALERLIARWGVRDPEAQAALDALFANAERAIADPSTAAEALAKAEEAARRLLALAPPEKRADVRLATGRLLNALLGYVA,-0.0264
10,uchl1_89_7581 (protein) EAARLERAKAKLRAVLAATRAALDRLIARLGEPDPALVAARDALFAAAEAAIADPARAAEYLARAEAAARRLVELAPPERRASFRLAAGRLVNTLLGFAA,-0.302
11,uchl1_89_7580 (protein) EEERLRRARERLRRVLEATRAEVERLIARLGEPDPALVAAAEELFAAAEAALEDPERAAEYLARAEAAARRLVELAPPERRASFRLAVGRLVNTLLGYAA,0.043
12,uchl1_89_7576 (protein) AEARAQAARARLRAVLAATRAEVERLLARLGEVDPALRAAFDAFFAAAEAAIADPSTAAAALAAAEAAARRLVELAPPEYRASFRLATGRLLNLLRGYAA,-0.0383
13,uchl1_89_7578 (protein) EAARLAAARARLRRVLAATRAEVERLLARLGEVPPELRAAFDAFFAAAEAAIADPSTAAEALAAAEAAARRLVELAPPEYRASFRLATGRLLNALRGYAA,0.184
14,uchl1_89_7577 (protein) EEERLEAARERLRRILARTRAEVERLLARLGEVPPELRAALDAFFAAAEAAIADPSTAEAALAEAEAAARRLVELAPPEYRASFRLALGRLVNALLGYAA,0.111
15,uchl1_2_7573 (protein) KTVFVGIKVTLEAYDEKTGKTYRSTRTLIFTEEALEKAAEEVKELALNFKDAVGVPVTVNVHIVSTDEEVLERLKKLLEEMAKELAKEGITVNISGEVVK,-0.366
16,uchl1_89_7575 (protein) EAARREAARARLRRILAATEARVAALLARLGEVPPELAAARDAFFAAARAAIDDPATAAAALAAAEAAARRLVELAPPEYRASFRLATGRLLNALRGWAA,0.127
